14 compounds from PubChem BioAssay (NCATS) can be followed below.

SMILES strings stand for the structures. Unmarked numbers belong to inactive results. Records with an inconclusive call do not appear. The source made the active and inactive calls. Calls come from the whole dose curve; as a rule, active = well fitted curve in the direction sought with a large enough effect; inconclusive = small, poorly fitted or top-dose-only effect, or another doubt; inactive = no such curve, though single readings can be large; an effect the other way counts as inactive or inconclusive.

The target of assay [1] is Glutathione peroxidase 1 (Homo sapiens) (UniProt P07203). The assay can be described thus: Primary qHTS Assay for Inhibitors of Recombinant Selenoprotein Glutathione Peroxidase 1 (GPX1) (AID 1845191). For activity, negative = inhibition: % is set by controls: 0 for no effect and ±100 for the full control effect. Note: nearly all actives have a fitted effect of over 65% in size. Note: potency is the fitted concentration of half-maximal effect. An outline of the steps:
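NADPH consumption tracked by fluorescence at 340/450 nm between t=0 and t=15 min, room temperature. Final mix: 10 nM GPX1, 100 nM glutathione reductase, 1 mM GSH, 0.5 mM NADPH, 0.5 mM cumene hydroperoxide, 0.01% BSA; 30 min compound–enzyme preincubation.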
In general terms: qHTS replaces the single test concentration by a dilution series.

Assay [2] concerns the target Metallo-beta-lactamase type 2 (Klebsiella pneumoniae) (UniProt C7C422). The assay can be described thus: qHTS to identify inhibitors of the New Delhi Metallo-beta-lactamase (NDM): assay validation screen against the NCATS LOPAC Collection (AID 1794843).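 Note: nitrocefin turnover by NDM-1 measured as 485 nm absorbance at plateau; series mostly up to about 38 µM; % is set by controls: 0 for no effect and ±100 for the full control effect.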 An outline of the steps: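 NDM-1 at 2 nM final in 50 mM HEPES pH 7.0 with 1 uM ZnSO4 and 0.01% Tween20 was preincubated with library compounds in DMSO. Nitrocefin (50 uM stock) was then added, and absorbance at 485 nm was read at the kinetic plateau.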

Assay [3] has as its target Luciferin 4-monooxygenase (Photinus pyralis) (UniProt P08659). The assay can be described thus: Primary firefly luciferase (FLuc) qHTS assay for identification of artifact compounds. (AID 1845220).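 For activity change, negative = inhibition: series mostly up to about 54 µM; plate controls were DMSO vehicle for no effect and no enzyme for full effect.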 Note: nearly all actives have a fitted effect of over 60% in size. An outline of the steps: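 FLuc 10 nM; luciferin 10 uM; ATP 10 uM; Tris-acetate pH 7.6, Mg-acetate 10 mM; 15 min RT preincubation; 5 min reaction; luminescence.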
Assay [4] in a line: Primary fluorescence-based thiol-reactive (MSTI) qHTS assay for identification of artifact compounds. (AID 1845221). Note: nearly all actives have a fitted effect of over 65% in size. Note: potency is the fitted concentration of half-maximal effect. The gist of the method: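 MSTI probe at 4 uM final in 2% DMSO/PBS pH 7.4; compounds, 1 h at room temperature in dark. Fluorescence Ex/Em 525/598 nm, normalised to Acetyl-MSTI and MSTI, fitted to 4-parameter Hill.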
The test system of assay [5] is Nanoluciferase (engineered Oplophorus gracilirostris luciferase). The assay can be described thus: Primary Nanoluciferase (NLuc) qHTS assay for identification of artifact compounds. (AID 1845222).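 Note: NLuc secreted into diluted conditioned medium of S16 cells; series mostly up to about 54 µM; 0% = DMSO and -100% = no enzyme.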 The gist of the method: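 NLuc from S16 cell medium (1:55) plus test compounds, 15 min, room temperature. Luminescence after Nano-Glo (1:100) addition, 5 min.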
Assay [6] can be described thus: Primary redox qHTS assay for identification of artifact compounds. (AID 1845223).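 Note: 0% = DMSO and 100% = reference compound.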 An outline of the steps:
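Redox-cycling detection via DTT (250 uM final) oxidation coupled to Amplex Red (25 uM)/HRP (250 mU/mL) in HBSS. 15 min preincubation plus 30 min after DTT, room temperature. Ex/Em 525/598 nm; 4-parameter Hill fit against DMSO and 10 uM DA3003.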

For assay [7], the target named is Phospholipid hydroperoxide glutathione peroxidase GPX4 (Homo sapiens) (UniProt P36969). The assay can be described thus: Primary qHTS Assay for Inhibitors of Recombinant Selenoprotein Glutathione Peroxidase 4 (GPX4) (AID 1845192). For activity change, negative = inhibition: series mostly up to about 50 µM; % is set by controls: 0 for no effect and ±100 for the full control effect. Note: nearly all actives have a fitted effect of over 65% in size. The gist of the method: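 NADPH consumption followed by fluorescence at 340/450 nm, t=0 and after 15 min at room temperature. Reaction started with cumene hydroperoxide (0.5 mM final) after 30 min compound–GPX4 preincubation; final 200 nM GPX4, 100 nM GR, 1 mM GSH, 0.5 mM NADPH.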
Chain of Phospholipid hydroperoxide glutathione peroxidase GPX4 (Homo sapiens) (P36969 whole entry, looked up): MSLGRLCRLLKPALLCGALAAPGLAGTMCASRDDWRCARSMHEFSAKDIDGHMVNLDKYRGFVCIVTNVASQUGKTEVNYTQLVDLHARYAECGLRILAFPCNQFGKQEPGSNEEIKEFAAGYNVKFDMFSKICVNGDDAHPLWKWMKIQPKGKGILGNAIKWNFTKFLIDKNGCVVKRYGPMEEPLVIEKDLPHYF

Chain of Glutathione peroxidase 1 (Homo sapiens) (P07203 whole entry, looked up): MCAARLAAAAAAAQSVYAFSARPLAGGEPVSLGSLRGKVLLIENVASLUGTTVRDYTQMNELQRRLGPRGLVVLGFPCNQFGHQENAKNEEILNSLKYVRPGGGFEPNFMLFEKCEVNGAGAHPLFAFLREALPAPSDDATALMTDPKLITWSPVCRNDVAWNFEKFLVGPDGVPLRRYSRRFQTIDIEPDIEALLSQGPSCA
Chain of Metallo-beta-lactamase type 2 (Klebsiella pneumoniae) (C7C422 whole entry, looked up): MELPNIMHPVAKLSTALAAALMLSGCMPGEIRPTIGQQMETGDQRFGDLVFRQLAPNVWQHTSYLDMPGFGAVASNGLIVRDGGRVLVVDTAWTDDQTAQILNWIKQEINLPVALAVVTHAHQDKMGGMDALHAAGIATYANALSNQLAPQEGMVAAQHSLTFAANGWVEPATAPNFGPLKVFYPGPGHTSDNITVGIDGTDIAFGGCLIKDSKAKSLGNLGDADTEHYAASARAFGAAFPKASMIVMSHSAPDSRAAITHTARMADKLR

`CCC(=O)O[C@]1(C(=O)COC)[C@@H](C)C[C@H]2[C@@H]3CCC4=CC(=O)C=C[C@]4(C)C3(F)[C@@H](O)C[C@@]21C` (stereo not given in full): the Potency result in assay [1] is “inactive”.

For the compound `COC(=O)[C@H]1[C@H]2C[C@@H]3c4[nH]c5cc(OC)ccc5c4CCN3C[C@H]2C[C@@H](OC(=O)/C=C/c2ccc(O)c(OC)c2)[C@@H]1OC`, in assay [1], the Potency entry was “inactive”.

With `COc1ccccc1N1CCN(CCN2C(=O)CC3(CCCC3)CC2=O)CC1`, the outcome in assay [2] and in assay [6] was inactive. Besides, the Potency result in assay [1], in assay [3], in assay [4] and in assay [5] was “inactive” each time.

As to `Cc1nn(-c2ccccc2)c(C)c1/C=N/N1CCN(Cc2ccccc2)CC1`, the call in assay [2] and in assay [6] was inactive. Moreover, the Potency result in assay [1], in assay [7], in assay [3], in assay [4] and in assay [5] was “inactive” each time.

For the compound `CC(C)=CCC/C(C)=C/CC/C(C)=C/CCC(=O)OC/C=C(\C)CCC=C(C)C`, the Potency entry in assay [1] is “inactive”.

On to `O=C(CCOCCOCCOCCOCCC(=O)Nc1c(I)cc(I)c(C(=O)O)c1I)Nc1c(I)cc(I)c(C(=O)O)c1I`, for which the Potency entry in assay [1] is “inactive”.

For `CCN(CC)CC(=O)Nc1c(C)cccc1C(=O)OC`, in assay [1], the Potency result is “inactive”.

In the case of `O=C1NC(c2cccc([N+](=O)[O-])c2)=CCN1c1ccccc1O`, the compound was classed as inactive in assay [2]. Besides, the Potency entry in assay [1], in assay [7], in assay [3] and in assay [5] was “inactive” throughout.

With `CN(C)c1cc2c(Nc3ccc4c(cnn4Cc4ccccc4)c3)ncnc2cn1`, the call in assay [2] was inactive. The Potency result in assay [1], in assay [7], in assay [3] and in assay [5] was “inactive” each time.

As for `O=[N+]([O-])c1ccc(O)c2ncccc12`, the Potency result in assay [1] is “inactive”.

As to `CCN(CC)CCNC(=O)c1ccc(NS(C)(=O)=O)cc1`, the result in assay [2] was inactive. The Potency result in assay [1] is “inactive”.

As to `N[C@@H](Cn1ccc(=O)c(O)c1)C(=O)O`, the outcome in assay [2] was inactive. Besides, the Potency entry in assay [1] and in assay [7] was “inactive” each time. Further, the activity change, negative = inhibition in assay [3] was -9.21% [at 6.45 µM]. For the same compound, the activity, negative = inhibition in assay [5] is -6.53% [at 6.45 µM]. Also, in assay [6], the redox activity (% of DA3003) is -4.94% [at 6.41 µM].

As for `COc1cc(C(=O)NC2CCCNC2)cc(OC)c1OC` (stereo not given), the Potency in assay [1] is 12.8 µM (active).

With `COC(=O)C1=CO[C@@H](O)[C@@H]2C(CO)=CC[C@H]12`, the compound was classed as inactive in assay [2] and in assay [6]. The Potency result in assay [1], in assay [7], in assay [3] and in assay [5] was “inactive” throughout. Besides, the Potency in assay [4] was 13.4 µM (active).
